Sfp PPTase inh: qHTS Assay for Inhibitors of Bacillus subtilis Sfp phosphopantetheinyl transferase (PPTase); Biochemical Sfp PPTase activity, qHTS; 310,000 compounds, 3.5% hits; 4'-phosphopantetheinyl transferase ffp (Bacillus subtilis), Q9F4F7; Potency, µM, actives largely listed as inhibitors;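 note: the enzyme is Sfp with the accession as filed and its product quenches rhodamine fluorescence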
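Fluorescence-quenching assay with 15 nM Sfp, 5 uM rhodamine-CoA and 12.5 uM BHQ-2-labelled ybbR peptide in pH 7.6 Hepes/MgCl2 buffer. Enzyme was pre-incubated with compound for 15 min at room temperature. Rate was taken from the 30-min fluorescence change (525/598 nm).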
TrxR1 substrate: qHTS Assay for Substrates of Mammalian Selenoprotein Thioredoxin Reductase 1 (TrxR1): qHTS | purified TrxR1 substrate turnover, NADPH consumption readout | Potency, µM (top dose mostly 114 µM) | 390,000 compounds, 0.01% hits | AID 588456, 2011; note: nearly all actives have a fitted effect of over 50% in size
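Rat TrxR1, dispensed at 90 nM, was prereduced with 400 uM NADPH (final) for 5 min at ~22 deg C, then incubated with compound 15 min before 400 uM selenite. A first-read NADPH fluorescence drop versus no-compound background flagged substrates.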
GCN5L2 inh: qHTS Assay for Inhibitors of GCN5L2 | Potency, µM (doses to about 58.9 µM), usual class: inhibitors | AID 504327, 2011 | Histone acetyltransferase KAT2A (Homo sapiens), Q92830 | GCN5L2 HAT assay, ThioGlo1 CoA-SH fluorescence | 390,000 compounds, 0.21% hits
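Preincubate 20nM GCN5L2 with compound 15 min, RT → add 50uM ThioGlo1 + 75uM H3(1-25) + 70uM acetyl-CoA → read fluorescence 0 and 20 min. Primary qHTS; fluorescent artifacts likely.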
rTrxR1 inhibitor: qHTS Assay for Inhibitors of Mammalian Selenoprotein Thioredoxin Reductase 1 (TrxR1): qHTS. 390,000 compounds, 1% hits. Potency, µM (doses to about 114 µM), actives largely listed as inhibitors. Thioredoxin reductase 1, cytoplasmic (Rattus norvegicus), O89049. recombinant rTrxR1, NADPH fluorescence consumption, selenite substrate. AID 588453, 2011; note: nearly all actives have a fitted effect of over 65% in size
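Rat TrxR1 (90 nM in the dispensed reagent) was pre-reduced with 400 uM NADPH for 5 min at room temperature, then incubated with compound for 15 min. After 400 uM selenite was added, NADPH fluorescence (Ex 340/Em 450 nm) was followed for 8 min.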
GLS inhibitor: qHTS for Inhibitors of Glutaminase (GLS); Potency, µM (titrated, usually from 45.5 µM), actives largely listed as inhibitors; 410,000 compounds, 0.21% hits; GLS enzymatic activity, qHTS titration; AID 624170, 2012
Target sequence (O94925 whole entry, looked up): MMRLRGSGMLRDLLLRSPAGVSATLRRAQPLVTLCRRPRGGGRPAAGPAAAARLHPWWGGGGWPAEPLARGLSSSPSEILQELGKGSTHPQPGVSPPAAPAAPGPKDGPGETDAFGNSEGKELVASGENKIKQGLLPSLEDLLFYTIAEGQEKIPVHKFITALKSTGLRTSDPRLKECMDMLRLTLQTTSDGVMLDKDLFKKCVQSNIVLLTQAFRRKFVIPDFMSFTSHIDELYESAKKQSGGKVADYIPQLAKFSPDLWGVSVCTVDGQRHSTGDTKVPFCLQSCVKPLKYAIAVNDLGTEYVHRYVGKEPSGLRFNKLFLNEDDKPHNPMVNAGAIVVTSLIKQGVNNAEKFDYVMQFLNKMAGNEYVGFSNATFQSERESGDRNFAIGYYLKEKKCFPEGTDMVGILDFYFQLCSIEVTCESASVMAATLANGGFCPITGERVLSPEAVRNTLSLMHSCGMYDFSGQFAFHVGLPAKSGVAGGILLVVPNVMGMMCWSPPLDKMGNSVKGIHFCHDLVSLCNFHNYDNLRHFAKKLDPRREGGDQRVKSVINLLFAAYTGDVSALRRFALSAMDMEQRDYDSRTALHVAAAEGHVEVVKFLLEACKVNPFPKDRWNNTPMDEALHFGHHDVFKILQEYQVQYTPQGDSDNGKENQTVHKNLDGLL
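Assay buffer: 45 mM KH2PO4 pH 8.2, 0.02% Tween-20. hKGA acts on L-glutamine (1 mM solution added); product glutamate is reported by an oxidase/peroxidase Amplex Red coupling, with fluorescence taken at baseline and 30 min.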
VDR inh: Inhibitors of the vitamin D receptor (VDR): qHTS | VDR-SRC2-3 peptide fluorescence polarization, 2 h | Vitamin D3 receptor (Homo sapiens), P11473 | 400,000 compounds, 0.93% hits | Potency, µM, hits mostly inhibitors
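Fluorescence polarization assay measuring small-molecule disruption of VDR binding to the coregulator peptide SRC2-3. Compounds were pin-transferred (23 nl) into the reagent mix and incubated 2 h at room temperature before reading.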
Numbers stand for hits; i = inactive; ? = inconclusive; nt = no result given; ! = not confirmed by another sample; [ ] = dose if it differs, or a comment. A selection: hits, their analogues and other compounds. The true share with any hit is near 3.8%. Calls come from the whole dose curve; as a rule, active = well fitted curve in the direction sought with a large enough effect; inconclusive = small, poorly fitted or top-dose-only effect, or another doubt; inactive = no such curve, though single readings can be large; an effect the other way counts as inactive or inconclusive.

SMILES	Sfp PPTase inh	TrxR1 substrate	GCN5L2 inh	rTrxR1 inhibitor	GLS inhibitor	VDR inh
CCOC(=O)/C=C/C(=O)OCC(=O)Nc1cccc(Br)c1	i	i	i	?	i	?
O=S(=O)(O)c1ccc(O)c2cc(Nc3ccccc3)ccc12	nt	i	nt	?	2.24µM	?
C=CCc1cc(OC)ccc1OCCOCCN1CCc2ccccc2C1	35.5µM	i	i	i	i	i
S=C(Nc1ccc(Cl)cc1)Nc1cccc2cnccc12	?	i	i	i	?	?
Clc1ccc2c(N/N=C/c3cccnc3)ccnc2c1	50µM	i	i	i	i	i
CCN1C(=O)/C(=C/c2nc3ccccc3c(=O)[nH]2)c2ccccc21	i	i	i	i	i	i
CC(C)Sc1ncc(Cl)c(C(=O)Nc2nnc(C(C)C)s2)n1	nt	i	i	i	i	i
O=c1c2ccccc2nc(/C=C/c2ccc(Br)cc2)n1CCCO	i	i	i	i	i	i
Cc1ccc(NC(=O)c2cc(N3C(=O)C=CC3=O)ccc2Cl)cc1C	14µM	i	i	3.2µM	i	35µM
Cc1[nH][nH]c(=O)c1C(c1ccc(O)c(Br)c1)c1c(C)[nH][nH]c1=O	i	i	i	i	13µM	i
COC(=O)C1=C(C(=O)OC)C(c2ccccc2O)c2sc(=O)[nH]c2S1 (stereo not drawn)	8.9µM	i	i	i	?	20µM
CC(C)(C)n1nnnc1C(c1cccnc1)N1CCN(C2CCCCC2)CC1 (stereo not drawn)	i	i	i	i	i	i
Cc1ccc(S(=O)(=O)N(C)C)cc1NC(=O)COC(=O)/C=C/c1ccc2c(c1)OCO2	i	i	i	i	i	i
CCN1CCOC(=O)C1CC(=O)Nc1ccc(Br)cc1 (stereo not drawn)	nt	i[11.4 µM]	i	71µM	i	?
Cc1ccc(C2=[N+]([O-])C3(CCCCC/C3=N\NC(N)=S)N(O)C2(C)C)o1 (stereo not drawn)	71µM	nt	i[0.501 µM]	nt	nt	nt
CC(C)C(c1nnnn1Cc1cccs1)N1CCN(C(=O)c2ccco2)CC1 (stereo not drawn)	17.8µM	i	i	i	i	i
Cc1cc(C)c(S(=O)(=O)N2CCCOC2CNC(=O)C(=O)NCc2cccs2)c(C)c1 (stereo not drawn)	i	i	i	i	i	i
Cc1cccc(NC(=O)c2cc(-c3ccco3)nc3ccccc23)n1	22µM	i	i	?	i	i
O=c1c(O)c(-c2ccc(O)c(O)c2)oc2c(OC[C@@H]3O[C@@H](O)[C@@H](O)[C@H](O)[C@H]3O)c(O)cc(O)c12	56µM	nt	nt	nt	nt	nt
Cc1cc(NC(=O)c2cc(-c3ccc(Cl)cc3)on2)nn1Cc1ccc(Cl)cc1	nt	i	i	i	i	i
CCOC(=O)c1c(-c2ccc(OC)cc2)csc1NC(=O)CCN1C(=O)c2ccccc2C1=O	50.1µM	i	i	i	i	i
CCN1CCN(c2ccc(NC(=O)c3cccc(N4CCCC4=O)c3)cc2)CC1	i	i	i	i	i	i
CCCC(=O)N(c1ccc2oc(=O)sc2c1)S(=O)(=O)c1ccccc1	14.1µM	i	?	i	i	?
COc1ccc(C(C2C(=O)CC(C)(C)CC2=O)C2C(=O)CC(C)(C)CC2=O)cc1CO	56µM	i	i	8.9µM	i	?
CC(C)CS(=O)(=O)c1oc(-c2ccc(F)cc2)nc1S(=O)(=O)c1ccccc1	nt	i	i	0.32µM	i	?
SMILES	Sfp PPTase inh	TrxR1 substrate	GCN5L2 inh	rTrxR1 inhibitor	GLS inhibitor	VDR inh
Cc1cc(C)nc(N/N=C/C2=C(N3CCOCC3)C(=C/c3ccccc3)/CC2)n1	i	i	i	i	i	i
CC(=O)C(Cl)C(=O)Nc1ccccc1 (stereo not drawn)	?	i	i	i	?	14.1µM
CCOC(=O)c1c(NC(=O)CSc2nc(-c3ccc(OC)cc3)cc(C(F)(F)F)n2)sc(C)c1C	nt	i	i	i	i	79.4µM
Cc1nn(C)c(Sc2ccccc2N)c1[N+](=O)[O-]	3.5µM	i	i	i	i	?
CC(C)Cn1c(=O)c(-[n+]2ccccc2)c([O-])c2ccccc21	i	i	i	i	i	i
CCOc1ccc(CNC(=O)CSc2c3c(nc4cc(Cl)ccc24)CCCC3)cc1	nt	i	i	i	i	i
Cc1ccc(/C=N/n2c(COc3ccccc3)n[nH]c2=S)o1	44.7µM	i	i	?	i	i
CC(C)Cn1cnc2c(c(-c3ccccc3)c(-c3ccccc3)n2Cc2ccco2)c1=N	i	i	i	i	i	i
Cc1ccc(CNC(=O)CC(C)S(=O)(=O)c2ccc3c(c2)NC(=O)CS3)o1 (stereo not drawn)	25µM	i	i	16µM	i	i
CCCCN1C(Nc2ccccc2)=NC[C@@H]1Cc1ccccc1	nt	i	i	i	i	i
COc1ccccc1C(=O)NC1CC2CCC(C1)N2Cc1ccccc1 (stereo not drawn)	i	i	i	i	i	i
Cc1cc2cc3c(cc2nc1SCC(=O)Nc1nc(C)c(C)s1)OCO3	25µM	i	i	i	i	i
O=C(Nc1ccc2nc(-c3ccc(Br)o3)[nH]c2c1)c1cccs1	i	i	i	16µM	i	i
COC(=O)c1ccccc1S(=O)(=O)N1CCC(C(=O)OCC(=O)NCC(F)(F)F)CC1	i	i	i	i	i	i
Cc1c(NC(=O)c2cc3ccccc3o2)c(=O)n(-c2ccccc2)n1C	i	i	i	i	i	i
COc1ccc(CCn2c(N)c(C(=O)NCc3ccco3)c3nc4ccccc4nc32)cc1	?	i	i	i	i	?
COCCNC(=O)CCc1ccc(S(=O)(=O)Nc2ccc(C)cc2)cc1	79.4µM	i	i	i	i	i
C[C@H](NC(=O)CC[C@H]1O[C@@H](n2ccc(=O)[nH]c2=O)[C@H](O)[C@@H]1O)C(=O)O	nt	nt	nt	nt	i	nt
O=C(O)c1ccc(C2SCC(=O)N2Cc2ccco2)cc1 (stereo not drawn)	i	i	i	i	i	i
CCC(C)(C)c1ccc(OCCCC[n+]2ccc(C)cc2)c(C(C)(C)CC)c1	40µM	i	i	i	i	i
CC(=O)Oc1cc(C(=O)OCC(=O)N2CCc3ccccc3C2)cc(OC(C)=O)c1OC(C)=O	nt	i	i	i	6.31µM	?
O=C(CSc1nccc(=O)[nH]1)c1ccccc1Br	50µM	i	i	i	i	?
